From PubChem BioAssay (NCI) come the findings set out here.

The panel holds about 83,000 compounds, 20% with a hit somewhere; the sample as a whole holds those more often.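 In brief: 96-well plates, 48 h treatment, single concentration, percent growth endpoint.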 Unmarked numbers belong to inactive results. The source made the active and inactive calls. Rule for the calls: active = growth percent below 10; inactive = the rest.

The first assay concerns SR leukemia. The assay can be described thus: NCI-60 one-dose screen, 48 h (100 = growth as untreated, 0 = no growth, -100 = all killed). Conditions: 10 µM unless noted.
Consider `O=c1ncc(-c2ccc(C(F)(F)F)cc2)c(NC2CCCCCC2)[nH]1`, for which the growth is 69%.

As for `NS(=O)(=O)N(c1cc(C(F)(F)F)cc(C(F)(F)F)c1)C1CCN(Cc2ccc(C(F)(F)F)cc2)CC1`, the growth was -6.79% (active).

Turning to `Nc1ccc2c(c1Br)Cc1ccccc1-2`, the growth was 93.6%.

As to `CC1C(C)N(C(=O)CCl)c2ccccc2N1C(=O)CCl` (configuration not stated), the growth is -29.6% (active).

Turning to `Nc1ccccc1-c1ccn[nH]1`, the growth was 99.7%.

For `O=C1OC2(c3ccccc31)c1ccccc1-c1ccccc12`, the growth was 41.4%.

Consider `O=C(c1ccc(Cl)cc1)c1ccc(Cl)cc1`, for which the growth is 93.3%.

For the molecule `Nc1ccc2c(c1)C(=O)c1cc(Cl)c(Cl)cc1-2`, the growth was 82%.

Take `COc1cc(/C(Cl)=C/C=C/C(=O)c2c(C)[n+]([O-])c3ccc(Cl)cc3[n+]2[O-])cc(OC)c1OC`: the growth was 2.04% (active).

On to `CCSc1ncc(Br)c(Sc2nc(N)nc3nc[nH]c23)n1`, for which the growth was 19.4%.

As for `O=C1/C(=C/c2ccccc2O)C(=S)SN1Cc1ccco1`, the growth was -9.87% (active).

As for `N#CC1c2ccccc2C=CN1C(=O)N(c1ccccc1)c1ccccc1` (configuration not stated), the growth is 1.1% (active).

As to `COc1ccc2[nH]c(=O)c(CNc3ccc(Nc4nccc(-c5ccc(Cl)cc5)n4)cc3)cc2c1`, the growth is 54%.

As for `Nc1ccc(N=Nc2ccccc2)cc1[N+](=O)[O-]`, the growth is 93.2%.

For `OCCN1CCN(CCCN2c3ccccc3Sc3ccc(C(F)(F)F)cc32)CC1`, the growth was -42.9% (active).

In the case of `C1CCC(C(CC2CCCCN2)C2CCCCC2)CC1` (configuration not stated), the growth is -39.7% (active).

With `COc1ccc(C2CC(c3ccc4c(c3)OCO4)=NN2C=O)cc1` (configuration not stated), the growth was 100%.

Regarding `CC(=O)Nc1c(Cl)cc2c(c1Cl)Cc1cc([N+](=O)[O-])ccc1-2`, the growth is 70%.

On to `Cc1ncc(C(=O)Nc2ccc(CN3CCN(C)CC3)c(C(F)(F)F)c2)cc1C#Cc1cncc2ncccc12`, for which the growth was -13.2% (active).

For the molecule `Cc1cccc2nnc(-c3ccccc3)n12`, the growth is 93%.

Turning to `Cn1ccnc1C(=O)/C=C/c1ccc(C(=O)Nc2nc3ccccc3[nH]2)cc1`, the growth was 11.2%.

For the molecule `Cc1cc(-c2ccccc2)cc(C)n1`, the growth is 99.4%.

Regarding `Cc1cn(C(C=O)OC(C=O)CO)c(=O)[nH]c1=O` (configuration not stated), the growth was 93.9%.

On to `COc1cc(-c2nc3nc4sc(C)c(C)c4c(=O)n3[nH]2)cc(OC)c1OC`, for which the growth was 30.7%.

Turning to `Nc1ccc2c(c1)Cc1cc(Cl)c(Cl)cc1-2`, the growth was 70.4%.

With `CCN(CC)CCCCCCCNc1c2ccc(Cl)cc2nc2ccc(OC)cc12`, the growth was -16.5% (active).

`O=C(Nc1nc(-c2ccc(Cl)cc2)cs1)c1cc(-c2ccc(Br)cc2)nc2ccc(Cl)cc12`: the growth is 15.4%.

Regarding `Cc1ccc(C(NC(=O)c2ccccc2)c2ccc3cccnc3c2O)cc1` (configuration not stated), the growth was 11%.

For `O=[N+]([O-])c1ccc(N=Nc2c(Cl)cc(O)cc2Cl)cc1`, the growth is 3.27% (active).

`N#Cc1ncc(-c2ccc(C(F)(F)F)cc2)c(NC2CCCCCC2)n1`: the growth is 52.6%.

On to `O=C(O)CNC(=O)C1(N2C(=O)c3ccccc3C2=O)CCCC1`, for which the growth was 99.3%.

As to `O=[N+]([O-])c1ccc2[nH]cc(-c3c4ccccc4cc4[nH]c5ccc([N+](=O)[O-])cc5c34)c2c1`, the growth is 10.2%.

`COCCCNS(=O)(=O)c1ncnc2nc[nH]c12`: the growth was 108%.

On to `O=C1Nc2ccc(Cl)cc2/C1=C/c1cccs1`, for which the growth is 99.4%.

As to `O=C(COc1ccc(/C=C2\Cc3ccccc3C2=O)cc1)c1ccc(Cl)cc1`, the growth is 117%.

Take `N=C1c2nc3n(c2C(=O)c2nc4n(c21)CCCCC4)CCCCC3`: the growth is 91.8%.

In the case of `O=C1N=C(N2CCOCC2)S/C1=C\c1cn(-c2ccccc2)nc1-c1ccccc1`, the growth was 71.5%.

Regarding `CCOC(=O)c1sc(NC(=O)COc2cccc(/C=C3\Cc4ccc(Cl)cc4C3=O)c2)nc1C`, the growth was 114%.

`C(=C1c2ccccc2-c2ccccc21)c1ccccn1`: the growth is 22.6%.

On to `O=C(Nc1ccccc1S)c1ccccc1`, for which the growth is 82.6%.

The subject of a further assay is RPMI-8226 leukemia. The description is as above. To be noted: 10 µM unless noted.
Take `O=c1ncc(-c2ccc(C(F)(F)F)cc2)c(NC2CCCCCC2)[nH]1`: the growth is 5% (active).

Regarding `NS(=O)(=O)N(c1cc(C(F)(F)F)cc(C(F)(F)F)c1)C1CCN(Cc2ccc(C(F)(F)F)cc2)CC1`, the growth is 31.7%.

With `O=C(c1ccc(Cl)cc1)c1ccc(Cl)cc1`, the growth is 115%.

Regarding `COc1cc(/C(Cl)=C/C=C/C(=O)c2c(C)[n+]([O-])c3ccc(Cl)cc3[n+]2[O-])cc(OC)c1OC`, the growth was 19%.

`CCSc1ncc(Br)c(Sc2nc(N)nc3nc[nH]c23)n1`: the growth is 26.1%.

For the molecule `O=C1/C(=C/c2ccccc2O)C(=S)SN1Cc1ccco1`, the growth is 66.8%.

Consider `COc1ccc2[nH]c(=O)c(CNc3ccc(Nc4nccc(-c5ccc(Cl)cc5)n4)cc3)cc2c1`, for which the growth is 77.6%.

As for `OCCN1CCN(CCCN2c3ccccc3Sc3ccc(C(F)(F)F)cc32)CC1`, the growth is 18.8%.

Take `C1CCC(C(CC2CCCCN2)C2CCCCC2)CC1` (configuration not stated): the growth is 5.39% (active).

On to `Cc1ncc(C(=O)Nc2ccc(CN3CCN(C)CC3)c(C(F)(F)F)c2)cc1C#Cc1cncc2ncccc12`, for which the growth was 49.7%.

As to `Cn1ccnc1C(=O)/C=C/c1ccc(C(=O)Nc2nc3ccccc3[nH]2)cc1`, the growth was 10.7%.

For the molecule `Cc1cn(C(C=O)OC(C=O)CO)c(=O)[nH]c1=O` (configuration not stated), the growth is 107%.

For the molecule `COc1cc(-c2nc3nc4sc(C)c(C)c4c(=O)n3[nH]2)cc(OC)c1OC`, the growth is 74.3%.

In the case of `O=C(Nc1nc(-c2ccc(Cl)cc2)cs1)c1cc(-c2ccc(Br)cc2)nc2ccc(Cl)cc12`, the growth was 16.1%.

On to `Cc1ccc(C(NC(=O)c2ccccc2)c2ccc3cccnc3c2O)cc1` (configuration not stated), for which the growth is 14.9%.

Consider `N#Cc1ncc(-c2ccc(C(F)(F)F)cc2)c(NC2CCCCCC2)n1`, for which the growth was -5.45% (active).

On to `O=[N+]([O-])c1ccc2[nH]cc(-c3c4ccccc4cc4[nH]c5ccc([N+](=O)[O-])cc5c34)c2c1`, for which the growth was 11.6%.

Take `COCCCNS(=O)(=O)c1ncnc2nc[nH]c12`: the growth is 107%.

Turning to `O=C1Nc2ccc(Cl)cc2/C1=C/c1cccs1`, the growth is 100%.

On to `O=C(COc1ccc(/C=C2\Cc3ccccc3C2=O)cc1)c1ccc(Cl)cc1`, for which the growth is 90.3%.

In the case of `N=C1c2nc3n(c2C(=O)c2nc4n(c21)CCCCC4)CCCCC3`, the growth is 99.1%.

As to `CCOC(=O)c1sc(NC(=O)COc2cccc(/C=C3\Cc4ccc(Cl)cc4C3=O)c2)nc1C`, the growth was 57.5%.
